AHR activator – activators of human aryl hydrocarbon receptor; P35869; AHR-responsive luciferase reporter cells, luminescence; activation, % at 5 µM; 320,000 compounds, 2.5% hits; AID 2796; in the data active = activation above about 47%;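 note: 0% = vehicle wells and 100% = reference agonist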
NR3A LBD binder – NR3A (human) ligand-binding domain modulation. 340,000 compounds, 2.5% hits. NR3A LBD differential scanning fluorimetry, Tm shift; 0% = protein alone, 100% = glycine-bound protein. Tm shift relative to glycine control, % at 25 µM. AID 1259313;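 active = melting temperature shift of at least 10% of the positive control shift, at one fixed dose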
KLK7 zymogen act – activates the human kallikrein-7 zymogen; 370,000 compounds, 0.9% hits; activation, % at 7 µM; P49862; purified proKLK7, EDANS-DABCYL substrate fluorescence; 100% is mature enzyme control, 0% vehicle;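 active = activation above the mean of all tested compounds plus 3 SD, computed per campaign excluding outliers beyond control limits, cut at about 13% in these data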
ADAM10 inh – inhibits human ADAM10; O14672; recombinant ADAM10, EDANS/DABCYL FRET peptide cleavage, 3 h; inhibition, % at 7 µM; 370,000 compounds, 0.62% hits;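 active = inhibition above a per-campaign cutoff equal to the mean of compounds falling between control-based bounds plus 3 SD, cut at about 20% in these data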;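 note: 0% = DMSO wells while the 100% control is not disclosed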
ADAM17 inh – inhibits human ADAM17; P78536; recombinant ADAM17, EDANS/DABCYL FRET peptide cleavage; inhibition, % at 6.95 µM; 370,000 compounds, 0.83% hits; AID 720648;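 active = inhibition above the mean of compounds lying between control limits plus 3 SD, set per campaign, cut at about 8.5% in these data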;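 note: 0% = DMSO-only wells as the low control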
rCAG RNA binder – binds r(CAG) RNA repeats. inhibition, % at 3 µM. AID 651821. 370,000 compounds, 1.3% hits. r(CAG) RNA repeat, TO-PRO-1 dye displacement fluorescence;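 active = inhibition above the plate cutoff, the mean of all test compounds on that plate plus 3 SD, cut at about 35% in these data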;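 note: 0% = DMSO alone and 100% = 100 µM mitoxantrone as full dye displacement; higher means more dye released from RNA so lower well fluorescence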
* marks the source's active call; other numbers are inactive results; i = inactive; . = not tested or not shown. Shown are actives, neighbours in structure and some others; about 7% of the full set was active somewhere.

SMILES | AHR activator | NR3A LBD binder | KLK7 zymogen act | ADAM10 inh | ADAM17 inh | rCAG RNA binder
O=C(Nc1ccc(NC(=S)NC(=O)c2cccs2)cc1)c1ccccc1 | 5 | 26* | 1 | -7 | -3 | 8
Cc1cccc(Nc2nnc(SCC(=O)Nc3cccc(S(=O)(=O)N4CCCCC4)c3)s2)c1 | 1 | 15* | -1 | 14 | 8 | 17
COc1ccc(/C=C/C(=O)Nc2cc(=O)n(C)c(=O)n2C)cc1 | 47* | 0 | 2 | -49 | -4 | 1
CC(=O)/C=C\c1cn(-c2ncc(C(F)(F)F)cc2Cl)c2ccccc12 | 6 | 14* | -2 | 1 | -1 | 1
Cn1c(/C=C/c2ccccc2)nc2ccccc2c1=O | 24 | -5 | 0 | 3 | -7 | -3
Cc1ccc(NC(=O)Nc2ccon2)cc1 | . | -1 | 0 | -4 | 1 | -3
CC1(C)CC(=O)C/C(=N/Nc2nc3ccccc3s2)C1 | 23 | -18 | 0 | -9 | -3 | 10
CC(=O)Nc1ccc(NC(=O)C(C)OC(=O)c2ccc3c(c2)OCCO3)cc1 (stereo not given) | -2 | 0 | 0 | 2 | -3 | 1
CC(=O)Nc1cccc(NC(=S)Nc2cccc3ccccc23)c1 | 28 | -1 | -9 | -145 | -47 | 5
COC(=O)Cn1c(=NC(=O)C(C)C)sc2c(C)cc(C)cc21 | 5 | 20* | 0 | -5 | -1 | 2
COc1ccc(C2CC(c3ccccc3C(F)(F)F)=NN2c2ccc(S(N)(=O)=O)cc2)cc1 (stereo not given) | . | 18* | -290 | i | i | 7
CCNC(=S)N(Cc1ccccc1)Cc1nc2ccccc2c(=O)[nH]1 | 1 | 10* | 3 | -241 | -64 | -2
O=C(COCc1ccccc1)N1CC[C@H]2[C@H](CCCN2Cc2ccc(F)cc2)C1 | . | . | 0 | -7 | -6 | -2
O=C(OC12CCCN(C1)/C(=C/c1ccc(Cl)cc1)C2)c1ccc(F)cc1 (stereo not given) | . | . | 0 | 3 | 3 | 7
O=C(NNC(=O)c1ccccc1OCc1ccc(F)cc1)c1ccccc1O | . | 23* | 0 | -7 | -3 | 24
COc1ccc(-c2nc3ccccc3nc2-c2ccccc2)cc1OC | 2 | -1 | 3 | -37 | -7 | -5
COc1ccccc1C(=O)N/N=C(\C)c1cccnc1 | 59* | 0 | 0 | -1 | -2 | -2
COc1ccc(CCNc2nc(-c3ccc(O)cc3)cs2)cc1OC | 39 | -1 | 0 | 5 | 1 | 7
c1ccc(Nc2nnc(SCc3cccc4ccccc34)s2)cc1 | -4 | 11* | 0 | 15 | 5 | 11
CCN(CC)C(=O)CSc1nc(N)c(C#N)c(-c2cccs2)c1C#N | 77* | 1 | -5 | -145 | -10 | 4
Cc1ccc(NC(=O)Nc2nnc(Cc3ccc([N+](=O)[O-])cc3)s2)cc1C | 19 | 25* | 1 | 11 | 4 | 26
CC[C@]1(c2ccccc2)C(=O)N(C(=O)OC)N1C(=O)OC | -1 | -3 | 1 | 9 | 10* | 4
O=C(Nc1ccc(Cl)cc1C(=O)Nc1ccccn1)c1ccco1 | 64* | 1 | 0 | -8 | -4 | 2
CN1c2ccccc2Oc2nnc(N3CCN(Cc4ccccc4)CC3)cc21 | -5 | -4 | 5 | i | -455 | -6
O=C1CCCC2=C1C(c1cccc(Br)c1)n1nc(-c3ccco3)nc1N2 (stereo not given) | -1 | 0 | 12 | -67 | -17 | 12
SMILES | AHR activator | NR3A LBD binder | KLK7 zymogen act | ADAM10 inh | ADAM17 inh | rCAG RNA binder
CCOC(=O)CC[C@@H]1CC[C@]2(CCCN(C(=O)C3CCCC3)C2)O1 | . | . | 1 | -4 | -1 | 3
O=C(CCN1C(=O)/C(=C\c2ccccc2)SC1=S)Nc1ccc(C(=O)O)cc1 | 0 | 6 | 0 | -5 | -3 | 16
CC(C)(C)c1ccc(C(=O)NCC(=O)N/N=C/c2cccnc2)cc1 | 3 | 1 | 0 | 5 | 2 | 0
CC[C@H](C(=O)Nc1ccccc1N1CCCC1)c1ccccc1 | . | . | 0 | 5 | -1 | 2
C=CCn1c(=N)n(CC(=O)c2ccc(OC)cc2)c2ccccc21 | 67* | 0 | 1 | -3 | -3 | 6
CC(C)(CO)NC(=S)NCc1ccco1 | -1 | 0 | 0 | -4 | -3 | 0
Cc1ccc(NC(=O)COC(=O)c2ccccc2Cl)cc1S(=O)(=O)N(C)C | 0 | -6 | 0 | 15 | 1 | 28
Cn1c(CCc2ccccc2)n[nH]c1=S | 0 | 0 | 0 | 5 | -2 | -3
COc1ccccc1Nc1ncccc1[N+](=O)[O-] | 53* | -3 | 0 | 7 | 0 | 0
COc1ccc(NC(=S)Nc2ccc(C)c(Cl)c2)cc1OC | 5 | 13* | 0 | -3 | -1 | 1
CCC(CO)Nc1cccc2c1S(=O)(=O)N(Cc1cn(Cc3ccc(Cl)cc3)nn1)Cc1ccccc1O2 (stereo not given) | . | . | 0 | -11 | 1 | 5
COc1ccccc1C(=O)NC(C)c1ccc(-n2ccnc2)cc1 (stereo not given) | 60* | 1 | 0 | 2 | -1 | -4
CC(C)NC(=O)C1C(c2ccc(C(F)(F)F)cc2)=Nc2ccccc2N1C(=O)c1cccc(C(F)(F)F)c1 (stereo not given) | . | . | -58 | -6 | 3 | 2
COc1cccc(NC(=O)CN(C)C(=O)c2ccc(NC(=O)CC3SC(N4CCCCC4)=NC3=O)cc2)c1 (stereo not given) | -2 | 4 | 0 | -8 | 0 | -1
CCOc1ccc(S(=O)(=O)N2CCC(C(=O)N3CCCCCC3)CC2)cc1Cl | 1 | 13* | 0 | 2 | 4 | -5
Cc1c(N(C)C)nc2ccccc2c1N | 22 | 1 | 0 | 3 | -6 | -2
CCC(=O)Nc1ccc(/C(C)=N/NC(=O)c2c(-c3ccccc3Cl)noc2C)cc1 | 1 | 11* | 0 | 4 | 2 | 1
O=C(N/N=C/c1cccc2ccccc12)c1cc2ccccc2o1 | . | 18* | -6 | -17 | -11 | 9
Cc1cc(C)cc(-n2nnc(C(=O)NCc3ccccc3)c2N)c1 | -2 | 1 | 0 | 5 | 4 | -3
Cc1occc1C(=O)Nc1cc(=O)n(C)c(=O)n1C | 66* | 1 | -1 | -2 | -4 | -6
CN(C)c1ccc(/C=N/NC(=O)c2ccc3c(c2)OCO3)cc1 | . | 6 | -1 | -2 | 0 | -1
CCOC(=O)c1sc(NS(=O)(=O)c2ccc(C)cc2)nc1C | -1 | -8 | 0 | -6 | -3 | 30
O=[N+]([O-])c1ccc(O)c(/C=N/Nc2nc3ccccc3[nH]2)c1 | 57* | 7 | 1 | 8 | 1 | 14
